# Reference: PubChem BioAssay
# Activity calls are given as the source filed them.
# Assays:
# Albumin (Bos taurus) = Albumin (Bos taurus) (UniProt P02769); assay: bovine serum albumin binders on microarray, profiling panel, artefact control for SMM control protein annotation, biochemical, small-molecule microarray, Alexa647 label, 635/667 nm fluorescence (AID 1118); conditions: BSA-A647 binding, fluorescence 635 nm, higher = more signal;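 note: score merges 667 nm emission intensity and signal-to-noise per printed compound spot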
# Sequence of Albumin (Bos taurus) (P02769 whole entry, looked up): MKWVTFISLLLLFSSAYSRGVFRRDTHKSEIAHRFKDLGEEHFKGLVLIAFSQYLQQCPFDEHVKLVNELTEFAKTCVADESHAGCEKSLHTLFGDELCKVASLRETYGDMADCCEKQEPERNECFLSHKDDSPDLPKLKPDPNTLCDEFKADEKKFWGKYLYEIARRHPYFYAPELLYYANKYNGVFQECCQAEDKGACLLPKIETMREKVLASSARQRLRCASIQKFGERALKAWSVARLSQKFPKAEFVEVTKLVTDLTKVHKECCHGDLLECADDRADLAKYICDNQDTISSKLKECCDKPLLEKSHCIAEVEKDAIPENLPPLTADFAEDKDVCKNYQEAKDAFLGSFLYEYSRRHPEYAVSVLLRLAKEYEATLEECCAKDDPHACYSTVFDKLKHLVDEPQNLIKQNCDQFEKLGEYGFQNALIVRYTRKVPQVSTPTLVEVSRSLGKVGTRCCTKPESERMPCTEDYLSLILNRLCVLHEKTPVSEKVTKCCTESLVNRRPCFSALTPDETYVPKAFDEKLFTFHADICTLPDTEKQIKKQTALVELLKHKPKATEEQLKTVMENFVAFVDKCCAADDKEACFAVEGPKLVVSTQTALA
# [1] = small-molecule microarray binders of probe aXIP, primary screen, biochemical, NeuroSMM set, 635/667 nm fluorescence (AID 1119); conditions: higher = more signal, called active from +8 up or from −8 down;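 note: probe is the protein aXip251-270 applied at 1 µg/mL to compound-printed slides; binding of probe to printed compounds measured as 667 nm fluorescence plus signal to noise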
# [2] = small-molecule binders of probe aNOTCH3, primary screen, biochemical, small-molecule microarray, 635/667 nm fluorescence (AID 1120); conditions: higher = more signal;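 note: probe is a biotin-tagged antibody raised against NOTCH3 rather than NOTCH3 protein; score merges spot fluorescence near 667 nm with spot signal to noise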
# [3] = small-molecule binders of probe aNOTCH2, primary screen, biochemical, small-molecule microarray, 635/667 nm fluorescence (AID 1121); conditions: higher = more signal;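 note: score merges feature fluorescence read at 667 nm with its signal to noise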
# [4] = biological target: Carbonic anhydrase 2 (Homo sapiens) (UniProt P00918); assay: CAII small-molecule binders, profiling panel, biochemical, small-molecule microarray, Alexa647-labelled CAII (AID 1122); conditions: CAII-A647 binding fluorescence, higher = more signal
# [5] = COS7 lysate on small-molecule microarray, probe aHis, 635 nm (AID 1123); conditions: COS7 cell lysate, fluorescence, higher = more signal;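 note: z-score combines 667nm fluorescence intensity with signal-to-noise per printed compound spot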
# [6] = compound binding in COS7 lysate, probe aLAP1, primary screen, cell lysate, small-molecule microarray (AID 1124); conditions: probe aLAP1, fluorescence, higher = more signal;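 note: lysate comes from COS7 cells expressing LAP1 and is applied at 0.3 µg/mL; score merges spot fluorescence near 667 nm with signal-to-noise over triplicate slides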
# Sam68 (KHDRBS1) = assay: Sam68 small-molecule binders, primary screen, biochemical, small-molecule microarray, 635 nm fluorescence (AID 1125); conditions: small-molecule microarray binding, higher = more signal;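 note: score merges 667 nm channel intensity with signal to noise over triplicate slides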
# [7] = test system: Chordin-like protein 2 (CHRDL2); assay: CHRDL2 small-molecule binders, primary screen, biochemical, small-molecule microarray, 635 nm fluorescence (AID 1126); conditions: small-molecule microarray binding, fluorescence 635 nm; higher = more signal;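 note: printed compound slides probed with Chrdl2 protein at 4 µg/mL for 1 h at 4 C; score merges 667 nm emission intensity with signal to noise over three replicate slides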
# [8] = biological target: Concanavalin-A (Canavalia ensiformis) (UniProt P02866); assay: ConA small-molecule binders, primary screen, artefact control for SMM control protein annotation, biochemical, small-molecule microarray, Alexa647 label, 635 nm (AID 1127); conditions: ConA-A647 binding fluorescence, higher = more signal;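 note: z combines 667 nm emission intensity with signal-to-noise across three replicate slides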
# Sequence of Concanavalin-A (Canavalia ensiformis) (P02866 whole entry, looked up): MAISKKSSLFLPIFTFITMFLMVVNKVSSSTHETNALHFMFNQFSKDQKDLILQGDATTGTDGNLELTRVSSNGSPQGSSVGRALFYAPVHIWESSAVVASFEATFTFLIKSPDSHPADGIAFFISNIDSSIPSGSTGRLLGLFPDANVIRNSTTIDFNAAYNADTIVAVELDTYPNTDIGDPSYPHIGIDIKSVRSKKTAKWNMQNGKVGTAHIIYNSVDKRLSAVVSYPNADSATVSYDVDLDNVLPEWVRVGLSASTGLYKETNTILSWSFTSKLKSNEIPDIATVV
# [9] = anti-His antibody binders, primary screen, artefact control for SMM control protein annotation, biochemical, small-molecule microarray, 635 nm fluorescence (AID 1128); conditions: anti-His Alexa647 antibody binding, higher = more signal;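 note: score merges feature fluorescence with signal-to-noise for each printed compound spot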
# [10] = test system: Human papillomavirus type 1a E7 protein (residues 1-88); assay: HPV1a E7 small-molecule binders, primary screen, biochemical, small-molecule microarray, residues 1-88, 635 nm (AID 1129); conditions: small-molecule microarray binding, fluorescence 635 nm; higher = more signal
# [11] = biological target: Focal adhesion kinase 1 (Homo sapiens) (UniProt Q05397); assay: small-molecule microarray binders of FAK, primary screen, biochemical, 635/667 nm fluorescence, BSA, DTT (AID 1130); conditions: PTK2 binding, 635 nm fluorescence, higher = more signal;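 note: composite of spot emission at 667 nm and signal to noise over triplicate slides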
# Sequence of Focal adhesion kinase 1 (Homo sapiens) (Q05397 whole entry, looked up): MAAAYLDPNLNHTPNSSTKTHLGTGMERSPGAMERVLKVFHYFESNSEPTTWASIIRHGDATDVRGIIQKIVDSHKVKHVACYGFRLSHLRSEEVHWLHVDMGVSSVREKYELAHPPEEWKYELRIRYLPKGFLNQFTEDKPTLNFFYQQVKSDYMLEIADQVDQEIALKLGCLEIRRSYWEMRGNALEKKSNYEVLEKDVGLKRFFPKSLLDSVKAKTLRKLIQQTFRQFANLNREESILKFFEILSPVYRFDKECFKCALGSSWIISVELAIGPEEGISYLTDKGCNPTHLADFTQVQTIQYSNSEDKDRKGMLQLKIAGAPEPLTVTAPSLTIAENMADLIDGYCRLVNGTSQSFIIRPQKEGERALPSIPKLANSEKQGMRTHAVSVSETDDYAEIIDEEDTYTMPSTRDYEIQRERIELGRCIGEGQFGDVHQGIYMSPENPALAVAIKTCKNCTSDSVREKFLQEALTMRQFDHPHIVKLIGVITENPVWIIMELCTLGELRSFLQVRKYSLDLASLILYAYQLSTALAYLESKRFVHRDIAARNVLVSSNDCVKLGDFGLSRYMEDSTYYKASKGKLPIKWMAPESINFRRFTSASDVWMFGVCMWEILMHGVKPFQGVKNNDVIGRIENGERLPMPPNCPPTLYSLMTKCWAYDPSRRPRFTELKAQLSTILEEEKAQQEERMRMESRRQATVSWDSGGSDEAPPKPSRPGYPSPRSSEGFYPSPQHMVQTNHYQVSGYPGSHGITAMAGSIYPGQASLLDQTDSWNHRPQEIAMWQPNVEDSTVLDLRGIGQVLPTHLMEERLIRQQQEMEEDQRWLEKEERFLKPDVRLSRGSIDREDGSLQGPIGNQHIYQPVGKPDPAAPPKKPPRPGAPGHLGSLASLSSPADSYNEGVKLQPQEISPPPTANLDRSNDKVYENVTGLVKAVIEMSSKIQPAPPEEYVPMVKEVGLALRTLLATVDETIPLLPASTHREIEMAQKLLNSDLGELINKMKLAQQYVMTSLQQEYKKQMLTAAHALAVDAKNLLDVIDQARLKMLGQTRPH
# [12] = test system: Fibrinogen (Alexa647-labelled); assay: fibrinogen binders on compound microarrays, profiling panel, artefact control for SMM control-protein annotation, biochemical, small-molecule microarray, 635/667 nm fluorescence (AID 1131); conditions: fibrinogen-A647 binding fluorescence, higher = more signal;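 note: z-score merges 667 nm fluorescence with per-spot signal-to-noise over triplicate slides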
# [13] = biological target: Follistatin (Homo sapiens) (UniProt P19883); assay: follistatin binders on small-molecule microarrays, primary screen, biochemical, small-molecule microarray, 635/667 nm fluorescence (AID 1132); conditions: FST binding, 635 nm fluorescence, higher = more signal
# Sequence of Follistatin (Homo sapiens) (P19883 whole entry, looked up): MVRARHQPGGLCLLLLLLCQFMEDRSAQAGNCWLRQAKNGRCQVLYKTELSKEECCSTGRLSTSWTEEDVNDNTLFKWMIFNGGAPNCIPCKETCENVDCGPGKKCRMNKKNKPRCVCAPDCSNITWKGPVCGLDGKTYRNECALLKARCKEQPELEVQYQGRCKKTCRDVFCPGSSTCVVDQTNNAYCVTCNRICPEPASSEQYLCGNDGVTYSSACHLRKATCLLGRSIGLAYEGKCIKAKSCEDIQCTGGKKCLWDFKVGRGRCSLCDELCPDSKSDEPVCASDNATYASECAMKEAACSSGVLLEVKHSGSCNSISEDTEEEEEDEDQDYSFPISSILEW
# [14] = biological target: Fibroblast growth factor 2 (Homo sapiens) (UniProt P09038); assay: FGF2 binders on small-molecule microarrays, primary screen, biochemical, small-molecule microarray, 635/667 nm fluorescence (AID 1133); conditions: small-molecule microarray binding, FGF2, fluorescence 635/667; higher = more signal
# Sequence of Fibroblast growth factor 2 (Homo sapiens) (P09038 whole entry, looked up): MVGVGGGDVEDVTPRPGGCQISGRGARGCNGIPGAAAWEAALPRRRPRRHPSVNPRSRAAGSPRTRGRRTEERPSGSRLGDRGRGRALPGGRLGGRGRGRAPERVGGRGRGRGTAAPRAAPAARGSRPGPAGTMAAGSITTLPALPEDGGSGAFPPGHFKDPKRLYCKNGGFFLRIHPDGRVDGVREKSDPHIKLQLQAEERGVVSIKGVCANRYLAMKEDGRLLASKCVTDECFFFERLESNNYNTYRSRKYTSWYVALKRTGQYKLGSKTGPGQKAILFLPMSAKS
# [15] = mitochondrial membrane potential change in A549 cells, profiling panel, cell-based, JC-1 fluorescence, basal, 24 h, 100 nL (AID 1138); conditions: higher = more signal;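 note: A549 lung adenocarcinoma cells under basal conditions with no added stimulus; test concentration not given here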
# Lefty1 = Lefty1 binders on small-molecule microarrays, primary screen, biochemical, small-molecule microarray, 635/667 nm fluorescence (AID 1139); conditions: small-molecule microarray binding, fluorescence 635/667; higher = more signal
# [16] = test system: wheat germ agglutinin (Triticum aestivum), Alexa647-labelled; assay: wheat germ agglutinin binders on compound microarrays, profiling panel, artefact control for SMM control-protein annotation, biochemical, small-molecule microarray, 635/667 nm fluorescence (AID 1140); conditions: WGA-A647 binding, 635 nm fluorescence, higher = more signal;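 note: score merges 667 nm feature emission with signal to noise over triplicate slides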
# [17] = biological target: Luciferin 4-monooxygenase (Photinus pyralis) (UniProt P08659); assay: firefly luciferase enzyme inhibitors, primary screen, biochemical, luminescence, purified enzyme, 2006 set (AID 1141); conditions: SteadyGlo luminescence, 30 min, higher = more signal, called active from +8 up or from −8 down;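 note: cell-free assay with purified firefly luciferase at 100 ng per well in PBS; test concentration not given here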
# Sequence of Luciferin 4-monooxygenase (Photinus pyralis) (P08659 whole entry, looked up): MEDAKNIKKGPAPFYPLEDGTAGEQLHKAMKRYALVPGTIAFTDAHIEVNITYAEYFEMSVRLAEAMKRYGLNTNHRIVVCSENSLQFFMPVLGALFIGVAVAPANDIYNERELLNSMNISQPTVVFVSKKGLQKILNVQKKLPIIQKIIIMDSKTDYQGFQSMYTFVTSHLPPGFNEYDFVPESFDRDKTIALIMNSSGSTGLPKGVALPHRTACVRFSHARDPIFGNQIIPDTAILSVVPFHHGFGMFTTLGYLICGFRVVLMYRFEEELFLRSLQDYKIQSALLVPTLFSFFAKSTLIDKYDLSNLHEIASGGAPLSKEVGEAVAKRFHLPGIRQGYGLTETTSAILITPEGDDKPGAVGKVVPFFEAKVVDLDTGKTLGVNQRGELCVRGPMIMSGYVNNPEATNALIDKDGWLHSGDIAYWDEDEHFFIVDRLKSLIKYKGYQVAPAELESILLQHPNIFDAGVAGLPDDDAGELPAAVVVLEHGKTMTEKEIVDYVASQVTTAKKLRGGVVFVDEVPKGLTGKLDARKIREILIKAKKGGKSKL
Compound,composite z-score (Albumin (Bos taurus)),composite Z-score [1],composite z-score [2],composite z-score [3],composite z-score [4],composite z-score [5],composite z-score [6],composite z-score (Sam68 (KHDRBS1)),composite z-score [7],composite z-score [8],composite z-score [9],composite z-score [10],composite z-score [11],composite z-score [12],composite z-score [13],composite z-score [14],z-score [15],composite z-score (Lefty1),composite z-score [16],z-score [17]
CCCCC(=C=CC[C@H](O)c1ccc(CO)o1)CCO,0.86,-0.334 (inactive),-0.0544,-0.0404,0.54,0.143,-0.311,0.864,0.386,0.689,0.149,0.661,0.323,-0.884,0.986,0.662,0.164,0.738,0.0416,-0.783 (inactive)
Cc1ccc(S[C@]2(C(=O)NCCCN(C)C)CC(=O)N(Cc3ccccc3C(F)(F)F)[C@@H]2c2ccc(CO)cc2I)cc1,0.374,-0.755 (inactive),-0.422,0.337,0.792,1.36,1.83,0.492,-0.532,0.0055,-0.626,-0.0904,0.591,-0.745,0.0315,-0.635,0.281,-1.32,-0.193,-0.514 (inactive)
Cc1ccc(S[C@]2(C(=O)NCc3ccccc3)CC(=O)N(Cc3ccccc3C(F)(F)F)[C@@H]2c2ccc(CO)cc2)cc1,-0.17,0.131 (inactive),-0.413,0.0022,-0.333,0.397,-0.618,0.199,-1.77,-0.586,-0.645,-0.347,-0.496,0.443,-1.4,-0.574,0.802,-1.51,-0.212,-0.0819 (inactive)
CCCCCC1=C2CNC(CC(C)C)(C(=O)OC)C=C2C(C)C1=O (stereo not given),0.624,-0.378 (inactive),0.376,0.0453,0.495,1.9,0.602,1.18,-0.861,0.232,0.654,1.17,1.61,0.955,-0.127,-0.544,0.326,-0.145,0.955,-0.0622 (inactive)
O=C(NC1CC1)[C@@H]1c2ccccc2C(=O)N(Cc2ccc(OC(F)(F)F)cc2)[C@H]1c1ccc(CO)cc1,0.22,0.061 (inactive),-0.1,-0.0974,0.642,1.41,-0.169,0.932,-0.584,-0.037,-0.0809,0.836,0.234,-1.39,0.664,0.668,1.39,0.39,0.331,1.12 (inactive)
CC(C)NC(=O)[C@@H]1c2ccccc2C(=O)N(Cc2ccc(OC(F)(F)F)cc2)[C@H]1c1ccc(CO)cc1,-0.215,-0.194 (inactive),0.503,0.321,0.268,1.35,0.651,1.3,0.215,0.882,0.7,1.18,0.344,0.529,1.34,1.22,0.107,0.868,0.45,0.441 (inactive)
CC(C)(C)OC(=O)CC[C@@]1(C(=O)NCCN2CCOCC2)N=C(c2ccc(OCCCO)cc2)O[C@@H]1c1ccccc1CN=[N+]=[N-],0.812,2.03 (inactive),0.0488,-0.112,0.245,1.17,0.59,0.696,-0.743,1.08,0.384,0.372,0.499,1.01,-0.0674,-0.495,-0.293,-0.0313,0.608,-4.33 (inactive)
C=CCN1C(=O)[C@@]2(O[C@@H](CCn3cc([C@H](O)c4ccccc4)nn3)[C@H]([Si](C)(C)c3ccc(OC)cc3)[C@H]2C)c2cc(N3C(=O)c4cccc5cccc3c45)ccc21,0.0345,-0.212 (inactive),-0.272,-0.223,0.106,0.436,0.0703,-0.233,-1.02,0.341,0.338,-0.526,-0.204,-0.295,-0.638,-0.722,1.36,-0.475,-0.22,-0.0152 (inactive)
O=C1OCCC=C[C@H]2OC34C=CCN(c5ccc6ccccc6c5)C(=O)[C@H]3N(CCO)C(=O)[C@@H]4C12 (stereo not given in full),-0.594,0.465 (inactive),-0.571,-0.445,0.368,-0.237,-0.162,-0.362,-0.976,-0.403,-0.75,-0.803,-0.101,-0.318,-0.129,-0.909,-0.522,-0.472,-0.117,-0.207 (inactive)
CO[C@H]1O[C@H](CO)[C@@H](OC(=O)Nc2ccccc2-c2ccccc2)[C@H](OC(=O)Nc2ccccc2)[C@H]1OC(=O)Nc1ccccc1,0.167,-0.295 (inactive),0.199,-0.0846,0.701,2.41,0.268,1.3,0.697,1.15,1.38,1.29,0.508,0.991,1.3,1.86,-1.06,0.719,0.679,-0.849 (inactive)
COC(=O)C(CC#Cc1ccc2c(c1)[C@]1(C(=O)N2)[C@H](c2ccc(OCCO)cc2)N2[C@H](c3ccccc3)[C@H](c3ccccc3)OC(=O)[C@H]2[C@@H]1C(=O)N1CCCCCCC1)C(=O)OC,0.576,4.71 (inactive),1.75,0.967,0.933,3.5,1.65,1.3,1.52,1.21,2.65,1.17,2.67,0.68,1.45,0.724,-1.39,1.24,1.46,-0.596 (inactive)
